Data reported in the supplement of paper PMC4166925.
± gives the standard deviation of the averaged measurements. In all, about 33,000 sequences were measured (“E-score (dimensionless, -0.5 to 0.5)”: median about -0.049, highest 2% from about 0.37 on). This excerpt belongs to a sample that is enriched for the highest values.

These sequences were tested on T1, PmTbr T-box DNA-binding domain (GST fusion) (assay: PBM E-score of 8-mer (E-score (dimensionless, -0.5 to 0.5)); Tbr is Tbrain of the sea star Patiria miniata (Pm) or the sea urchin Strongylocentrotus purpuratus (Sp); higher = stronger binding preference). Conditions: the construct has about 5 more residues each side.
T1 sequence: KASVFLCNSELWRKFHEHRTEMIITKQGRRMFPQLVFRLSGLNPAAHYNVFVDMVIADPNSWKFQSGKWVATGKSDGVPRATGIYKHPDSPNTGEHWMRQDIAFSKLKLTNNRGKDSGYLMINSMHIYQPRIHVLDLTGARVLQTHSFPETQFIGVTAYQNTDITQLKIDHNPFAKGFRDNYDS
Experimental: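 Universal protein-binding microarray (Agilent AMADID 016060, 60-bp probes with a 35-bp variable region) incubated with 200 nM GST-fused Patiria miniata Tbr T-box DNA-binding domain (residues 272-466) in PBS pH 7.5. Scored for every ungapped 8-mer (given with its reverse complement) by the Universal PBM Analysis Suite as E-score (modified Wilcoxon-Mann-Whitney enrichment, range -0.5 to 0.5; >0.45 counts as bound) and Z-score of median probe intensity. Two replicate arrays (datasets 1 and 2).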
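Note: 200 nM protein in PBS on universal arrays averaged over duplicate arrays.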

Row | Sequence | PBM E-score of 8-mer
1 | CAAGTGCG | 0.389 ± 0.015
2 | TGTGCTAA | 0.346 ± 0.02
3 | GGTTAACA | 0.255 ± 0.026
4 | CACCTGCG | 0.429 ± 0.019
5 | GGTTAGCA | 0.314 ± 0.027
6 | CCCGATTA | 0.0524 ± 0.024
7 | CTCGCACA | 0.375 ± 0.0071
8 | CGGGCAGC | -0.0554 ± 0.0018
9 | CCCTAATA | -0.219 ± 0.027
10 | AACCTAGG | -0.0117 ± 0.074
11 | CCTTGCGA | 0.243 ± 0.012
12 | CGTGCTAC | 0.185 ± 0.0064
13 | CACCCATC | 0.201 ± 0.011
14 | CGCGTGAG | 0.282 ± 0.004
15 | AACCTCAG | -0.26 ± 0.042
16 | ACTCCTTC | 0.0419 ± 0.014
17 | ACTAGCAG | -0.0294 ± 0.074
18 | ACTGTGAG | 0.22 ± 0.017
19 | GTATCTCA | 0.138 ± 0.024
20 | CACACAGG | 0.119 ± 0.044
21 | CAGGTGCC | 0.4 ± 0.0072
22 | CCACCTCA | 0.229 ± 0.039
23 | ACGGTGCG | 0.309 ± 0.042
24 | AGTGCTAT | 0.27 ± 0.0047
25 | CTAGGATC | -0.255 ± 0.018

Row | Sequence | PBM E-score of 8-mer
26 | TCTTCCCA | 0.114 ± 0.031
27 | GATGTCAC | 0.304 ± 0.0034
28 | ACATATGA | 0.0313 ± 0.063
29 | GGTGTCCA | 0.294 ± 0.021
30 | CGTGACAA | 0.407 ± 0.025
31 | GCTGGCAC | 0.234 ± 0.064
32 | AGTGTCGA | 0.4188 ± 0.0041
33 | CTCGCGAC | 0.326 ± 0.0051
34 | ACACTTAG | 0.416 ± 0.0068
35 | AGTCGCAC | 0.395 ± 0.026
36 | CCCAGATA | -0.233 ± 0.14
37 | ACACATAA | 0.251 ± 0.0089
38 | CTGACCTA | -0.194 ± 0.079
39 | CGTTCACA | 0.406 ± 0.012
40 | AGTCGCAG | 0.0399 ± 0.06
41 | CACGTCCG | 0.26 ± 0.0099
42 | ACCAAAAA | -0.124 ± 0.021
43 | AGGTGGCG | 0.412 ± 0.023
44 | CGGCCAGA | -0.215 ± 0.011
45 | TGTCTAAA | -0.0695 ± 0.011
46 | TGAGGGAA | -0.0537 ± 0.066
47 | CGTAAACG | 0.0455 ± 0.046
48 | ATCAGAAT | -0.106 ± 0.065
49 | CTCGAAGC | -0.0159 ± 0.011
50 | AAGCGCCG | -0.0564 ± 0.022

Row | Sequence | PBM E-score of 8-mer
51 | GTGTGCGA | 0.3565 ± 0.0019
52 | GGGTGTTA | 0.4737 ± 0.00077
53 | GCACAACA | 0.17 ± 0.013
54 | CTTAACCC | -0.0938 ± 0.018
55 | ACACGTGA | 0.292 ± 0.017
56 | CTAGCACC | 0.449 ± 0.006
57 | TATGTGAA | 0.11 ± 0.1
58 | AGAGGGTG | 0.383 ± 0.011
59 | GTCCAGGA | -0.195 ± 0.049
60 | AACCTCAA | -0.113 ± 0.028
61 | CCTCGCAA | 0.118 ± 0.0037
62 | AGGTGTAG | 0.408 ± 0.0046
63 | ATACTCCG | -0.00617 ± 0.029
64 | AACACCAA | 0.393 ± 0.011
65 | CCCGAGGG | -0.251 ± 0.11
66 | TATGAGAA | -0.274 ± 0.048
67 | AAGTGAAA | 0.154 ± 0.056
68 | AAAGTGAA | -0.00138 ± 0.15
69 | ATGTGTTA | 0.446 ± 0.0057
70 | ATCACTTG | 0.216 ± 0.045
71 | AACCTCCG | 0.0421 ± 0.042
72 | ACAGGTGG | 0.331 ± 0.022
73 | AGACAGGC | -0.103 ± 0.03
74 | CTAGTAAG | -0.0596 ± 0.04
75 | CTGCCAAA | 0.186 ± 0.061

Row | Sequence | PBM E-score of 8-mer
76 | CCGGCCCC | -0.24 ± 0.058
77 | GTGCTAAA | 0.435 ± 0.007
78 | ATCGCGAG | 0.249 ± 0.0038
79 | ATAAACGG | -0.131 ± 0.087
80 | GTGTGTGA | 0.41536 ± 0.00023
81 | AGCGGGTG | 0.308 ± 0.017
82 | CAGAAGTA | -0.223 ± 0.0053
83 | CGAAAGTC | 0.0804 ± 0.023
84 | CACACCTA | 0.476 ± 0.009
85 | CTTTTACA | 0.169 ± 0.025
86 | GTCACATA | 0.263 ± 0.0064
87 | GTAAGCTA | -0.266 ± 0.012
88 | CCTTAACG | 0.00703 ± 0.089
89 | ATCATCAC | 0.381 ± 0.008
90 | ATGTCGAA | -0.0919 ± 0.073
91 | CCTAGTTC | -0.072 ± 0.0041
92 | CCCAAAAC | 0.0141 ± 0.0023
93 | ACAACAAT | 0.109 ± 0.024
94 | CTAGGTGA | 0.398 ± 0.014
95 | TACTTAAA | -0.246 ± 0.057
96 | GGCTCACA | 0.0846 ± 0.0034
97 | CTGTTAAC | 0.281 ± 0.055
98 | TAGTGCAA | 0.267 ± 0.055
99 | GGCACCTA | 0.412 ± 0.006
100 | AATGCTCC | -0.0523 ± 0.0048

Row | Sequence | PBM E-score of 8-mer
101 | GCTGTTCA | 0.0254 ± 0.024
102 | CTGAGCAC | 0.0183 ± 0.04
103 | ACACTTTG | 0.404 ± 0.014
104 | GACACCCA | 0.388 ± 0.032
105 | ACTGCGAA | 0.315 ± 0.012
106 | CAAAGGTA | -0.133 ± 0.035
107 | CAAGGTCA | 0.0991 ± 0.0032
108 | ATTTAAGC | -0.191 ± 0.065
109 | GATATCTA | -0.117 ± 0.025
110 | AGTATTGG | -0.0858 ± 0.022
111 | CCACGCTA | -0.0567 ± 0.028
112 | ATGGTGTG | 0.383 ± 0.0049
113 | GTAGAACA | -0.0515 ± 0.048
114 | CGTCAACA | 0.311 ± 0.036
115 | GACTCAGA | -0.213 ± 0.097
116 | CGACGCAC | -0.0252 ± 0.048
117 | GTGTGCTA | 0.3066 ± 0.0011
118 | CTTGACGC | 0.27 ± 0.0032
119 | AGCGTCAA | 0.258 ± 0.0039
120 | ACACCTCA | 0.47047 ± 0.00026
121 | ACCTCTTG | 0.138 ± 0.027
122 | CGGCAGAG | 0.00638 ± 0.076
123 | ACTAGACC | -0.3241 ± 0.0027
124 | TCACACCA | 0.48075 ± 0.00012
125 | GATATCAC | 0.331 ± 0.021

Row | Sequence | PBM E-score of 8-mer
126 | AGGTGCCC | 0.0662 ± 0.046
127 | AGGGCCTC | -0.399 ± 0.0047
128 | GACTGAGA | -0.181 ± 0.085
129 | GTCAGTGA | 0.122 ± 0.036
130 | AGGAGATG | -0.0689 ± 0.011
131 | GTCCAATA | -0.21 ± 0.0092
132 | AGTGTTGC | 0.3558 ± 0.0028
133 | ATTCTTTG | -0.109 ± 0.048
134 | AGTGTCAG | 0.384 ± 0.017
135 | CCAACACC | 0.443 ± 0.011
136 | ATGCGAAC | 0.13 ± 0.018
137 | CTCATTGC | -0.166 ± 0.087
138 | CATCAAGA | -0.245 ± 0.022
139 | AACACATA | 0.373 ± 0.0082
140 | ATAGAACC | -0.0785 ± 0.034
141 | GCTTCACA | 0.301 ± 0.014
142 | CTAACACA | 0.374 ± 0.035
143 | CTGTGATA | 0.2528 ± 0.0022
144 | CGGCTGAG | -0.1 ± 0.073
145 | ATAGGGGG | -0.0469 ± 0.086
146 | GATAACAA | 0.212 ± 0.042
147 | AACGTGTC | 0.4102 ± 0.0015
148 | AGCGACAC | 0.317 ± 0.054
149 | GGGTTGAA | -0.0332 ± 0.073
150 | CAAGGGGC | -0.095 ± 0.021

Row | Sequence | PBM E-score of 8-mer
151 | ATGTTGAA | -0.107 ± 0.017
152 | GAACACCC | 0.1762 ± 0.00083
153 | CTGCTTGC | -0.132 ± 0.025
154 | ATCTTACC | -0.327 ± 0.021
155 | GACCTATC | -0.0538 ± 0.05
156 | GCTTAAGC | -0.292 ± 0.0039
157 | AGTGACAA | 0.4196 ± 0.0018
158 | ATAACATC | -0.101 ± 0.065
159 | CTCCGTCC | -0.281 ± 0.02
160 | CGGTGTCA | 0.4 ± 0.012
161 | AGGCTCTG | -0.0891 ± 0.012
162 | GACACCTA | 0.48906 ± 2.8e-05
163 | ACACTTCT | 0.4266 ± 0.0042
164 | AGTGTGAC | 0.467 ± 0.0075
165 | CTGTTGAA | -0.0551 ± 0.1
166 | GAGCCATC | -0.0135 ± 0.0062
167 | AGTGACTA | 0.115 ± 0.011
168 | TACCTCAA | -0.132 ± 0.028
169 | AGTGTTAA | 0.433 ± 0.017
170 | GAACTGGA | -0.175 ± 0.037
171 | GCACATCC | 0.136 ± 0.038
172 | GATACTTA | -0.121 ± 0.055
